Source: PubChem BioAssay AID429 (Emory University Molecular Libraries Screening Center, 2006)
In all, about 64,000 compounds went through this assay and about 220 (0.34%) were called active. The full list was thinned out, with actives kept by preference. Values without a mark were called inactive.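 The calls were made as follows: active = inhibition above 50%; inactive = the rest.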

What follows are compounds tested against Heat shock protein HSP 90-alpha (Homo sapiens) (UniProt P07900) (assay: tumor Hsp90 inhibitors, primary screen, cell lysate, fluorescence polarization, NCI-N417 lysate (AID 429;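 also: 0% = tracer plus lysate wells and 100% = tracer alone without lysate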)). Conditions: NCI-N417 lysate Hsp90, Cy3B-geldanamycin FP displacement; at 30 µM; active compounds read high.

SMILES	inhibition
O=c1cc(CSc2ccccn2)nc(N2CCN(c3ccccc3)CC2)[nH]1	-2.49%
CCn1cc(C(=O)N2CC=C(c3ccccc3)CC2)c(=O)c2ccc(C)nc21	-3.28%
NC(=NC(=O)c1ccccc1)C1=C(O)CCC1=O	0.78%
Cc1cccc(Cn2c(N3CCN(c4ccccc4)CC3)nc3c2c(=O)n(C)c(=O)n3C)c1	-2.67%
CC(C)Cn1c(N)c(C(=O)NCc2cccs2)c2nc3ccccc3nc21	-3.05%
Cc1ccc(S(=O)(=O)N2CCCC2CO)cc1 (stereo unspecified)	-1.22%
CC1CN(c2cc(=O)n(-c3cccc(Br)c3)c(=O)[nH]2)CC(C)O1 (stereo unspecified)	1.65%
CC(=O)c1c(C)c[nH]c1C	3.14%
Cc1c(-c2nn(C)c(=O)c3ccccc23)oc2ccc(F)cc2c1=O	89.8% (active)
CCCC(=O)N(CCc1ccccc1)Cc1nc2ccccc2c(=O)[nH]1	-3.96%
COc1ccc(-c2nc(CS(=O)CC(=O)N3CCc4ccccc4C3)c(C)o2)cc1 (stereo unspecified)	0.64%
CCCn1c(=O)c2ccccc2n2c(SCC(=O)/C(C#N)=C(\C)N)nnc12	-5.05%
O=C(c1ccccc1)c1ccc2nc(N3CCCCC3)c3nncn3c2c1	-6.65%
CCC(CC)C(=O)Nc1cc(C(=O)OC)cc(C(=O)OC)c1	-13.5%
CCCN(CCc1ccccc1)C1CCc2c(O)cccc2C1 (stereo unspecified)	-0.71%
CCN(CC)C(=O)CSc1nnc(-c2ccc(S(=O)(=O)NCc3ccccc3Cl)cc2)o1	1.83%
CCOc1cccc(/C(O)=C2/C(=O)C(=O)N(CCOC)C2c2ccncc2)c1 (stereo unspecified)	2.34%
COc1cccc(NC(=O)c2ccccc2SC)c1	-1.59%
CCOc1ccccc1N(CC(=O)NC1CCCCC1)C(=O)CCCC(=O)Nc1ccccn1	-0.59%
O=C(O)CCC(=O)N(Cc1ccco1)c1nc(-c2ccccc2)cs1	-1.19%
CCCn1c(=O)c2[nH]c(-c3ccc(OCC(=O)NCCN)cc3)nc2n(CCC)c1=O	-4.59%
NC(=O)C1=CN(C2OC(COP(=O)(O)OP(=O)(O)OC[C@H]3O[C@@H](n4cnc5c(N)ncnc54)C(OP(=O)(O)O)[C@H]3O)C(O)C2O)C=CC1 (stereo partly specified)	-0.66%
OC[C@H]1O[C@@H](n2cnc3c(N[C@H]4CC5CCC4C5)ncnc32)[C@H](O)[C@@H]1O (stereo partly specified)	-1%
O=C(CCOc1ccccc1)NCc1ccccc1	2.46%

SMILES	inhibition
Cc1ccc(C2(c3ccc(C)cc3)NC(=O)N(Cc3c(C)noc3C)C2=O)cc1	1.01%
CCOc1ccc(N(CC(=O)NCc2ccc(OC)cc2)S(=O)(=O)c2c(C)noc2C)cc1	-5.24%
Oc1ccc(Cn2cc[nH]c2=S)cc1	-2.1%
Cn1c(=O)[nH]c(=O)c2c1nc(Br)n2CCCCSc1nc2ccccc2o1	2.94%
N#C/C(=C\c1ccc(O)c(O)c1)C(=O)NCc1ccccc1	77.1% (active)
O=C(Nc1ccc(NC(=O)c2cccs2)cn1)c1ccco1	-0.15%
COc1ccc(C(=O)NCc2cn3ccccc3n2)cc1	2.11%
CN(C)c1nc(N)nc(CSc2nnnn2-c2cccc3ccccc23)n1	-1.24%
Cc1ccc(N2CCN(c3ccc(C)cc3)C2c2ccccn2)cc1	0.05%
CCOC(=O)C1CCN(C(=O)COc2cc(C)c(Br)c(C)c2)CC1	-0.95%
Cn1cccc1C1(C(F)(F)F)NCCNC1=O (stereo unspecified)	-0.05%
CN(C)CCOC(=O)C(c1ccccc1)C1(O)CCCC1 (stereo unspecified)	-3.68%
CC(=O)Oc1cc2c(C(=O)NCCN3CCOCC3)c(C)oc2c2ccccc12	91% (active)
COc1ccccc1NC(=O)CSc1nnc(Cn2nnc(-c3ccccc3)n2)n1-c1ccccc1	2.15%
O=C(NCc1cn2ccsc2n1)Nc1cccc(Cl)c1	-4.35%
O=c1cc(-c2ccccc2)[nH]c2nc(Cl)ccc12	-1.33%
COc1ccc(-n2c(SCC(=O)NCc3cccs3)nnc2-c2ccoc2C)cc1	-1.94%
CNc1ncnc2c1ncn2[C@@H]1O[C@H](CO)[C@H](O)C1O (stereo partly specified)	-3.44%
CC(C)C1C2=C(CC(C)(C)CC2=O)ON1c1ccccc1 (stereo unspecified)	-1.36%
Cc1[nH]c2ccccc2c1C(=O)CSCC(=O)O	-2.89%
COc1cc(C2C(C(=O)Nc3ccc(F)cc3)=C(C)Nc3nc(CCCO)nn32)cc(OC)c1OC (stereo unspecified)	-1.54%
CCCCc1nc2ccccc2c(NC(=O)CN2CCN(C)CC2)c1CCC	-1.26%
NC(=O)Cn1c(=O)oc2ccccc21	2.54%
COc1cc(NC(C)CCCNC(C)C)c2ncccc2c1 (stereo unspecified)	95.6% (active)

SMILES	inhibition
COc1nc(Oc2ccc(=O)n(C)n2)nc(N(C)C)n1	-0.95%
CCCCc1nc2ccccc2c(=O)n1NC(=O)c1c(O)c2cccc3c2n(c1=O)CC3	-2.36%
O=C(CC1CCCCC1)Nc1c2c(nn1-c1ccc(F)cc1)CS(=O)(=O)C2	-1.94%
Cc1ccc(S(=O)(=O)N(C)CC(=O)NC2CCCC2)cc1	-0.25%
COc1ccccc1Oc1ccc(S(=O)(=O)Nc2cccnc2)cc1	-4.43%
CCNC(=O)CCc1nc(-c2ccc(C(C)(C)C)cc2)no1	-1.56%
CCC(=O)Nc1cccc(NC(=O)CSc2nnc(-c3ccc(NS(C)(=O)=O)cc3)n2C)c1	-0.45%
Cc1ccc(NC(=O)CS(=O)CC(=O)N(c2ccccc2)C(C)C(=O)NC2CCCC2)cc1 (stereo unspecified)	-0.1%
CCCCn1c(=S)[nH]c2ncccc2c1=O	-6.13%
Cc1nc2ccc(S(=O)(=O)NCC(=O)O)cc2s1	-1.11%
CCOC(=O)C1=C(CC)Nc2ccccc2N=C1NC(=O)c1cccc(S(=O)(=O)N2CCCC2)c1	-3.82%
Nc1cc(O)cc2cccnc12	150% (active)
O=C(Nc1nsc(-c2ccccc2)n1)c1ccncc1	1.14%
COc1cccc(CN2C(=O)CCC2(C)C(=O)NC2CCCCCC2)c1 (stereo unspecified)	-0.1%
CCSc1nc2c(c(=O)[nH]1)C(c1cccnc1)C(C(=O)OC(C)C)=C(C)N2 (stereo unspecified)	-0.2%
COc1ccc(-c2nc(CS(=O)CC(=O)NCc3cccnc3)c(C)o2)cc1OC (stereo unspecified)	-3.8%
O=C(Nc1ccccc1-c1nnn(CC(=O)N2CCN(c3ccccc3)CC2)n1)c1cccs1	0.39%
COc1cc(Cl)cc(C2NC(=O)NC(C)=C2C(=O)NCc2ccccc2)c1O (stereo unspecified)	-1.82%
COc1cc2c(cc1OC)C(c1ccncc1)CC(=O)N2 (stereo unspecified)	-0.47%
Cc1ccc(F)cc1NC(=O)Cc1nn(C)c(=O)c2ccccc12	-2.07%
O=C(O)C1CCCN(CCC=C(c2ccccc2)c2ccccc2)C1 (stereo unspecified)	0.96%
CSCCC(NS(=O)(=O)/C=C/c1ccccc1)C(=O)N1CCC(C)CC1 (stereo unspecified)	0.46%
O=C(c1ccc2c(c1)OCO2)N1CCNc2ccccc2C1	-1.64%
COC1(C2=NCCN2)COc2ccccc2O1 (stereo unspecified)	1.52%

SMILES	inhibition
CCCc1nc2ccccc2c(=O)n1/N=C/c1ccc(O)c(O)c1	70.7% (active)
O=C(O)CCC(=O)Nc1ccc(N2CCOCC2)cc1	8.24%
CCOC(=O)CSc1nc2c(sc(=S)n2CCc2ccccc2)c(=O)n1Cc1ccco1	-1.25%
Cc1ccc(S(=O)(=O)NC(=O)N2CCCC(C)(C)C2)cc1	-0.1%
O=C(O)c1cscn1	-1.54%
COc1ccc(-n2nc3c(c2NC(=O)Cc2cccc(C)c2)CS(=O)C3)cc1 (stereo unspecified)	-2.13%
O=S1(=O)CC(NCc2ccccc2)C(Nc2ccc(Cl)cc2)C1 (stereo unspecified)	1.54%
CC(C)NS(=O)(=O)c1ccc(OCC(=O)Nc2ccc3c(c2)OCCO3)cc1	-7.01%
CC(C)C(c1nnnn1C1CCCC1)N1CCN(c2ccccc2F)CC1 (stereo unspecified)	-0.85%
NS(=O)(=O)c1ccc(CCNC(=O)Nc2ccc(Cl)cc2)cc1	-2.49%
O=C(CCC(=O)c1cccs1)NCc1ccccc1	-2.27%
Oc1cc2c(cc1O)CN(C(=S)NCCc1ccc(Cl)cc1)CCC2	77.6% (active)
Cc1ccc(-c2nnc(SC(C)C#N)n2N)cc1 (stereo unspecified)	2.26%
O=C(CCc1ccccc1)Nc1ccc(NC(=O)C2CC2)nc1	-2.83%
O=C1c2oc3ccc(Br)cc3c(=O)c2C(c2cccc(F)c2)N1CCO (stereo unspecified)	-0.86%
CC(=O)C1=C(O)C(=O)N(c2ccc(S(N)(=O)=O)cc2)C1c1ccccc1F (stereo unspecified)	-1.25%
NC1CCN(O)C1=O (stereo unspecified)	-1.33%
CCOc1ccc(CCNC(=O)C2CCN(c3ccc(N4CCOCC4)nn3)CC2)cc1OCC	-1.25%
O=C(NC1CCCCC1)N1CCc2[nH]c3ccccc3c2C1	-4.69%
CS(=O)(=O)NCc1ccc(C(=O)NCc2ccccc2)cc1	-1.87%
N#CC1=C(N)Oc2n[nH]c(CSc3ccccc3)c2C12C(=O)Nc1ccccc12 (stereo unspecified)	-11.3%
CC12CCC(C(=O)N(CCC#N)CCC#N)(CC1=O)C2(C)C (stereo unspecified)	-2.19%
CCOC(=O)C1CCCN(Cc2nc(N)nc(Nc3ccc(C)cc3)n2)C1 (stereo unspecified)	-6.1%
O=C(CC1N=C2c3ccccc3N=C(SCc3ccccc3Cl)N2C1=O)NCc1ccco1 (stereo unspecified)	-7.5%
